The supplement of paper PMC10849652
The full data set covers some 8,800 targets. This sample favours those with a hit. About 0.5% of all pairs of compound and target were hits. Unmarked numbers belong to inactive results.

Legend:
Assay in all cases: log2 fold change, soluble protein after heating vs DMSO (PISA); higher = thermal stabilisation; K562 lysate, 10 uM; active = over 0.2 and 3.5 SD of the protein, either way, in both replicates (recomputed)
alvocidib = compound: CN1CC[C@H](c2c(O)cc(O)c3c(=O)cc(-c4ccccc4Cl)oc23)[C@H](O)C1 [alvocidib]
Summary of the method: (§1)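 K562 pellets were dounce-homogenised in PBS pH 7.4 with 1 mM MgCl2, and the crude extract at 1 mg/mL protein was treated with 10 μM compound for 30 min. Aliquots were heated for 3 min across 48°C-58°C, pooled, and brought to 0.5% NP-40 at 4°C; soluble protein was the supernatant after 21,000xg for 90 min. Soluble protein was quantified by TMTpro 16plex LC-MS/MS with channel sums equalised, and reported as log2 fold change in thermal stability against DMSO controls, with values from duplicates.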

Tubastatin A = compound: CN1CCc2c(c3ccccc3n2Cc2ccc(C(=O)NO)cc2)C1 [Tubastatin A]
Summary of the method: as §1

[1] = compound: CNC(=O)C1=CC=CC=C1NC2=NC(=NC=C2Cl)NC3=C(C=C(C=C3)N4CCOCC4)OC
Summary of the method: as §1

defactinib = compound: CNC(=O)c1ccc(Nc2ncc(C(F)(F)F)c(NCc3nccnc3N(C)S(C)(=O)=O)n2)cc1 [defactinib]
Summary of the method: as §1

[2] = compound: CNc1nc(-c2ccc3c(N)n[nH]c3c2)cc(N2C[C@@H](C(=O)NC3CCCCC3)CC[C@H]2C)n1
Summary of the method: as §1

encorafenib = compound: COC(=O)N[C@@H](C)CNc1nccc(-c2cn(C(C)C)nc2-c2cc(Cl)cc(NS(C)(=O)=O)c2F)n1 [encorafenib]
Summary of the method: as §1

[3] = compound: COC(=O)[C@H](CCSC)NC(=O)C1=C(C=C(C=C1)NC[C@H](CS)N)C2=CC=CC=C2
Summary of the method: as §1

alisertib = compound: COc1cc(Nc2ncc3c(n2)-c2ccc(Cl)cc2C(c2c(F)cccc2OC)=NC3)ccc1C(=O)O [alisertib]
Summary of the method: as §1

[4] = compound: COc1cc2nc(-c3cc(F)ccc3O)nc(N[C@@H]3CNC[C@H]3C(C)(C)O)c2cc1OC
Summary of the method: as §1

gefitinib = compound: COc1cc2ncnc(Nc3ccc(F)c(Cl)c3)c2cc1OCCCN1CCOCC1 [gefitinib]
Summary of the method: as §1

UniProt Q8TAP6, sequence (Q8TAP6 whole entry, looked up): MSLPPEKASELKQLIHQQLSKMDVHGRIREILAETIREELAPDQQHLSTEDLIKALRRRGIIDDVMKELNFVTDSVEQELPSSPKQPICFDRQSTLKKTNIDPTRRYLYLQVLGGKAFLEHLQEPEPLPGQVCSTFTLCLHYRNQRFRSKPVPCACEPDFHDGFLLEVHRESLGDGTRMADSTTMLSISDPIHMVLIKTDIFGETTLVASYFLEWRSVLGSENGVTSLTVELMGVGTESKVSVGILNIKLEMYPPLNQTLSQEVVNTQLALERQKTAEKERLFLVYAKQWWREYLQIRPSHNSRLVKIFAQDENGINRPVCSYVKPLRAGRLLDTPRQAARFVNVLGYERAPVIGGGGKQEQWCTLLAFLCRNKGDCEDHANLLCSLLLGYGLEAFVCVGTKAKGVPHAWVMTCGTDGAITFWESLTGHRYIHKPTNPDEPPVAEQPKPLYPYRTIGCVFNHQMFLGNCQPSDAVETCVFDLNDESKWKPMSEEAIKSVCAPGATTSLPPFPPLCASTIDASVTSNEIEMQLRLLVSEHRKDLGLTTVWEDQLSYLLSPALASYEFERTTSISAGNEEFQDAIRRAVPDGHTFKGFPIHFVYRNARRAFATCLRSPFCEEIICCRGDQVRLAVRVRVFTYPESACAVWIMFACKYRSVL
UniProt P23634, sequence (P23634 whole entry, looked up): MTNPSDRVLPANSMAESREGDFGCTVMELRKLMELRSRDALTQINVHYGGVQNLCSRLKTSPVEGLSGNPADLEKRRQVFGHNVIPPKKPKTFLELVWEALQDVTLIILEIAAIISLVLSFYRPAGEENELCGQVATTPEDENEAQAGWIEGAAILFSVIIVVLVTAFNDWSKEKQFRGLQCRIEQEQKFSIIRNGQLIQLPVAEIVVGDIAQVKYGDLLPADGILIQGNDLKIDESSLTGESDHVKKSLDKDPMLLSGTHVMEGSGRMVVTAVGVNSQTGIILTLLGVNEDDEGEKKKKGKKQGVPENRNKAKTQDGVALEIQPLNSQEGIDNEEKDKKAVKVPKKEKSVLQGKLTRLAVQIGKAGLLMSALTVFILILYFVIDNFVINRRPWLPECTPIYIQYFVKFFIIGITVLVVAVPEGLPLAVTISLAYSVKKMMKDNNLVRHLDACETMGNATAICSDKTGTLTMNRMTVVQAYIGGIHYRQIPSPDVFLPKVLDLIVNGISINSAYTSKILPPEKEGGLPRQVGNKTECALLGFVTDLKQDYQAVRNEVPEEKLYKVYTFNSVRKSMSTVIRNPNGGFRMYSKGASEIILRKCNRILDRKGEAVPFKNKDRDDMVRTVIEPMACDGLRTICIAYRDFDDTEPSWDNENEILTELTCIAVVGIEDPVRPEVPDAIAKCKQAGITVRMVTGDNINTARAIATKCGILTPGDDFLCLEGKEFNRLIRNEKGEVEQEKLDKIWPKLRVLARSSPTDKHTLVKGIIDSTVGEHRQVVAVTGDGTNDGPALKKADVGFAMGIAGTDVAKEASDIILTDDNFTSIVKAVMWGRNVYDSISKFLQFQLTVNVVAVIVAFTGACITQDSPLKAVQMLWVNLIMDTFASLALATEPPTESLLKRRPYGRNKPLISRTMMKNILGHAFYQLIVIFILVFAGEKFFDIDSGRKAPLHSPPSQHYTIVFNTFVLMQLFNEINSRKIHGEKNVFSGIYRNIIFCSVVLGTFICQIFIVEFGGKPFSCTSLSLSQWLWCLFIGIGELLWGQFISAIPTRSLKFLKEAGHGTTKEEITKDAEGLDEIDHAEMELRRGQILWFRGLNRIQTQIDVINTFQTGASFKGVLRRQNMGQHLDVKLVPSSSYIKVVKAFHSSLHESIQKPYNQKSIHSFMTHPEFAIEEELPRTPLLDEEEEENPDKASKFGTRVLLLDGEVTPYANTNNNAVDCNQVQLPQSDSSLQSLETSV
UniProt Q86WA6, sequence (Q86WA6 whole entry, looked up): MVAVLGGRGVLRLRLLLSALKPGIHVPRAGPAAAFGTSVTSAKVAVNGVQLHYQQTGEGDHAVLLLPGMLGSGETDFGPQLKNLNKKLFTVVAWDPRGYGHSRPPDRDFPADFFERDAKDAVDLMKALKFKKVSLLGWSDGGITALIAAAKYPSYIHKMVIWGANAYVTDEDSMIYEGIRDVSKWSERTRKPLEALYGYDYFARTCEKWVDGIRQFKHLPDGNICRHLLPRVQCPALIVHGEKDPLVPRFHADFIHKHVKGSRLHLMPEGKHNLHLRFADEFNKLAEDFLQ
UniProt P54132, sequence (P54132 whole entry, looked up): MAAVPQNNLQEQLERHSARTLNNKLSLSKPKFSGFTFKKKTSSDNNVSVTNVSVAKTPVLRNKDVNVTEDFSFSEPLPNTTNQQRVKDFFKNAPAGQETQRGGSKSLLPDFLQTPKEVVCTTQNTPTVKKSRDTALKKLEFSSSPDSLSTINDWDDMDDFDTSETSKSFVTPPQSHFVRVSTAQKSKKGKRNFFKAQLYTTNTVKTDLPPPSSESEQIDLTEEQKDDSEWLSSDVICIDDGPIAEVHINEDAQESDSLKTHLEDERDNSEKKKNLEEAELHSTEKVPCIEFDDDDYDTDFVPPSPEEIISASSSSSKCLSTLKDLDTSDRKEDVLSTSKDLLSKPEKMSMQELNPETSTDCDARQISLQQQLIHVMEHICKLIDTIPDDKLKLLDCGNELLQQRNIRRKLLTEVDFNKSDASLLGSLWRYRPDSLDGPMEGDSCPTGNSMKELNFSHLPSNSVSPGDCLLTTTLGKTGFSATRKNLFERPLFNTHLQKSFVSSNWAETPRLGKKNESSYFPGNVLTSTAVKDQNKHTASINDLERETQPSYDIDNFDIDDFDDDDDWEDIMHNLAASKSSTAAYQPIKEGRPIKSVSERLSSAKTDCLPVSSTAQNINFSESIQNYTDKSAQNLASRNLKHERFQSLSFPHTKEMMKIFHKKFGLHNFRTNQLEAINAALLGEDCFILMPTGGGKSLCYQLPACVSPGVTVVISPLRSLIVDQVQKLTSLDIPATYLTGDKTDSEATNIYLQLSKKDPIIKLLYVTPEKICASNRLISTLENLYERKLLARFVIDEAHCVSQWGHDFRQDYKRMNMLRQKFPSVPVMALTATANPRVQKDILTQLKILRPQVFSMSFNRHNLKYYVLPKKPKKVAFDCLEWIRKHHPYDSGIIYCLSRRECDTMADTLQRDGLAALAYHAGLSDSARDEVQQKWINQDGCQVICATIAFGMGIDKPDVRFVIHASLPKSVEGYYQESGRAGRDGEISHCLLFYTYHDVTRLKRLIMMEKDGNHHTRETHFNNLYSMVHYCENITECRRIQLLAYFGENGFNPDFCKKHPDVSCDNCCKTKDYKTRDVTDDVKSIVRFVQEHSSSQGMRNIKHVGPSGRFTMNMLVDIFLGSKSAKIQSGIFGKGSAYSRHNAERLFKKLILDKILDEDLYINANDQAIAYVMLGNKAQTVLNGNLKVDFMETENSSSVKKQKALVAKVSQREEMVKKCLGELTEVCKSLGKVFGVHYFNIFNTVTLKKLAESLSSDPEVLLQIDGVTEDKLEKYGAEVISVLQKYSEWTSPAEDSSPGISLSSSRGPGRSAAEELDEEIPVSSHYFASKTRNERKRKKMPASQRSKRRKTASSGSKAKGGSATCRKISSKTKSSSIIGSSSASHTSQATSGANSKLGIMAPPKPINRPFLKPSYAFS
UniProt P40227, sequence (P40227 whole entry, looked up): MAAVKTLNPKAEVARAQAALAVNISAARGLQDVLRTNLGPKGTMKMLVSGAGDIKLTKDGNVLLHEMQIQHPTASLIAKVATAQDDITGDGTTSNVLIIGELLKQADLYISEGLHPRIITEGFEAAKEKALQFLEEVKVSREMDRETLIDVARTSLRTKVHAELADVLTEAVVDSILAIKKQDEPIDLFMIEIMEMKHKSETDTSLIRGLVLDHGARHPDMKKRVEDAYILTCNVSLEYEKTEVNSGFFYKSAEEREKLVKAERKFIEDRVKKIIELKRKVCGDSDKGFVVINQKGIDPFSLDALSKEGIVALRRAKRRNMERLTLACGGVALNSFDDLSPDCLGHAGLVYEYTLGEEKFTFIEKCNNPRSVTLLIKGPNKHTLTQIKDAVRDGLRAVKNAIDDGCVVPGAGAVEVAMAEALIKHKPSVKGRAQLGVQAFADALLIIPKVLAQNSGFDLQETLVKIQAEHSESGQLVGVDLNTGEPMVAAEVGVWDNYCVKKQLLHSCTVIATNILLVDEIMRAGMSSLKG
UniProt Q06187, sequence (Q06187 whole entry, looked up): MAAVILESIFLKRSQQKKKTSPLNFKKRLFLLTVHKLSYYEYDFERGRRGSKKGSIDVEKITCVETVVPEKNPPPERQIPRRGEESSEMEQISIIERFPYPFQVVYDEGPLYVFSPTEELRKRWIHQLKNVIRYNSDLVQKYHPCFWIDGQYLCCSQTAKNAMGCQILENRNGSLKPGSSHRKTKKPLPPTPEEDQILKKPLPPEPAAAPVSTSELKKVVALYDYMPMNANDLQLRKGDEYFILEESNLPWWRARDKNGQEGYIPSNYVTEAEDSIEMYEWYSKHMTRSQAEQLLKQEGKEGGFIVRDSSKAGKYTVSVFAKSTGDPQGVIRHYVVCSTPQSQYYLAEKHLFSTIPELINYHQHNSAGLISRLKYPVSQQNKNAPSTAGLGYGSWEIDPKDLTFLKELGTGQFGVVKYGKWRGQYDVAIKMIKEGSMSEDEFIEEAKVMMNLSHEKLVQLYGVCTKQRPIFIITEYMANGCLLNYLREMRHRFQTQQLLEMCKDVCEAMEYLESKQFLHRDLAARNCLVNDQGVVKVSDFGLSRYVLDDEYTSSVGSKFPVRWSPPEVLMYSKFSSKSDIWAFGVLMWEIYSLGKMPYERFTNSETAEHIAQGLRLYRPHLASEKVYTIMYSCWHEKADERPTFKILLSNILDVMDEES
UniProt P18859, sequence (P18859 whole entry, looked up): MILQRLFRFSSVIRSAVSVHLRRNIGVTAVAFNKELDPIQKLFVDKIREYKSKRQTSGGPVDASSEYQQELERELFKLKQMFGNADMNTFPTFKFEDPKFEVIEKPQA

Target	log2 fold change (alvocidib)	log2 fold change (Tubastatin A)	log2 fold change [1]	log2 fold change (defactinib)	log2 fold change [2]	log2 fold change (encorafenib)	log2 fold change [3]	log2 fold change (alisertib)	log2 fold change [4]	log2 fold change (gefitinib)
BCKDK (UniProt O14874)	0.029	-0.117	-0.005	0.029	-0.098	-0.061	0.066	0.023	-0.027	0.053
CDK2 (UniProt P24941)	0.304 (active)	0.021	0.08	0.196	0.048	0.016	-0.012	-0.01	0.072	-0.012
C19orf54 (UniProt Q5BKX5)	-0.032	0.004	0.048	-0.039	0.023	0.024	0.151	-0.099	0.069	0.08
ATRIP (UniProt Q8WXE1)	0.012	-0.105	-0.074	-0.114	-0.141	0.068	-0.061	0.016	0.03	0.026
BUB1B isoform 3 (UniProt O60566)	-0.032	-0.122	0.018	-0.012	0.018	0.033	0.018	0.002	0.011	-0.005
CCNH (UniProt P51946)	0.006	0.016	-0.015	0.026	-0.018	0.033	-0.047	-0.005	-0.007	0.024
ATP2B4 (UniProt P23634)	-0.116	0.015	-0.006	-0.043	0.001	0.021	-0.041	-0.104	0.009	0.023
ATXN2 (UniProt Q99700)	0.046	-0.047	0.016	-0.019	0.001	0.018	-0.003	-0.032	0.011	0.006
CCNY (UniProt Q8ND76)	0.001	-0.139	-0.015	0.011	0.04	0.023	-0.085	0.037	0.008	-0.091
CAMLG (UniProt P49069)	0.051	-0.037	0.044	0.067	-0.012	0.09	-0.13	0.136	0.006	0.028
CFDP1 (UniProt Q9UEE9)	-0.104	0.057	0.042	-0.01	-0.051	0.005	-0.021	-0.013	0.015	-0.005
BSDC1 (UniProt Q9NW68)	-0.033	0.052	0.018	0.031	-0.025	0.112	-0.149	0.026	-0.031	-0.017
CCT6A (UniProt P40227)	0.027	0.025	0.006	-0.018	-0.001	-0.015	-0.024	0.012	-0.003	-0.021
CHCHD1 (UniProt Q96BP2)	0.494	0.046	0.028	-0.033	0.087	-0.018	-0.042	0.003	0.023	0.228
CEP76 (UniProt Q8TAP6)	-0.031	-0.015	0.03	0.084	-0.023	-0.006	0.005	0.002	0	0.001
AURKA (UniProt O14965)	-0.006	0.03	0.586	0.425	0.094	-0.068	0.002	0.436	-0.023	-0.101
CCDC47 (UniProt Q96A33)	0.009	0.016	-0.015	0.004	-0.028	-0.045	-0.037	0.037	-0.035	-0.011
BTK isoform 2 (UniProt Q06187)	-0.037	-0.113	0.307 (active)	0.017	-0.039	-0.033	0.051	-0.012	-0.029	-0.046
C1orf112 (UniProt Q9NSG2)	-0.247	-0.181	0.077	0.038	-0.082	0.037	0.096	-0.032	-0.046	-0.004
CARS isoform 3 (UniProt P49589)	0.006	-0.041	0.001	-0.013	-0.01	-0.013	0.213 (active)	0.003	-0.005	-0.019
BPHL (UniProt Q86WA6)	0.004	-0.006	-0.048	0.036	-0.137	-0.002	0.004	0.085	-0.028	0.009
BAG4 (UniProt O95429)	0.04	-0.096	-0.01	-0.001	0.023	-0.032	0.005	-0.023	0.003	0.039
CASP6 (UniProt P55212)	-0.011	-0.003	0.067	0.039	-0.046	-0.015	-0.026	0.023	-0.029	0.061
ATG4A (UniProt Q8WYN0)	0	-0.104	0.042	0.036	0.01	0.037	-0.087	-0.016	-0.001	0.052
CDS2 (UniProt O95674)	-0.037	0.116	-0.036	0.04	-0.021	0.027	0.007	0.012	0.033	0
BLM (UniProt P54132)	0.082	-0.07	0.071	0.031	0.001	0.043	0.018	-0.025	-0.006	-0.054
C5orf51 (UniProt A6NDU8)	0.075	-0.123	-0.01	-0.045	-0.043	-0.006	0.144	0.023	0.038	0.056
CDK5RAP2 (UniProt Q96SN8)	0.018	-0.15	0.009	0.037	-0.007	0.045	0.012	-0.007	-0.144	-0.021
ATP5PF isoform 2 (UniProt P18859)	0.203	0.146	0.042	0.071	-0.022	0.014	-0.061	-0.005	0.01	-0.173
C15orf41 (UniProt Q9Y2V0)	-0.002	-0.036	0.039	-0.13	0.002	0.126	-0.043	0.023	0.09	0.006
